This note sets out measurements from PubChem BioAssay AID362 (NMMLSC, 2006).

A word on the inhibition: it is the change of the read-out against control, counted positive when it falls.

Screen size: about 4,300 compounds; about 60 (1%) were called active.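 How the source made its calls: active means inhibition of labelled peptide binding to the formyl peptide receptor of at least 65%; inactive means the rest.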 The list comes from a sample in which actives are over-represented; it also holds similar structures and randomly drawn compounds.

This assay deals with fMet-Leu-Phe receptor (Homo sapiens) (UniProt P21462). In words: small-molecule ligands of human FPR – U937-FPR cells, fMLFK-FITC, flow cytometry, primary screen (AID 362).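 On inhibition: plate controls were buffer control wells for no effect and unlabeled fMLFF blocking peptide for full effect; higher means less cell fluorescence so more probe displaced.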 Conditions: fMLFK-FITC displacement; stronger effect = higher value, concentration not given here. (In flow cytometry, cells or beads pass a laser one at a time.)
Chain of fMet-Leu-Phe receptor (Homo sapiens) (P21462 whole entry, looked up): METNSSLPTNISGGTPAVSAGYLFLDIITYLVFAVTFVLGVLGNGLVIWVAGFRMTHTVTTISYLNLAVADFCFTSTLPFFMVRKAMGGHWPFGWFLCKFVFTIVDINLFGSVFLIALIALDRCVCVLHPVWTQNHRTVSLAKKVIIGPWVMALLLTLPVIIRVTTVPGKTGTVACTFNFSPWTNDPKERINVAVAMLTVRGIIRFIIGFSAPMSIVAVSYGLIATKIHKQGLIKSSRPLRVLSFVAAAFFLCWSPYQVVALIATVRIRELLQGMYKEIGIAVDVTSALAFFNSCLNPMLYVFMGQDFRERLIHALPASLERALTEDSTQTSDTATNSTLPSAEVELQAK
`CCCc1cc2c(=O)c(-c3ccc(C(=O)OCC)o3)coc2cc1OC(C)=O`: the inhibition was 16.9% (inactive).
In the case of `CCN(C(=O)c1ccc(F)cc1)c1ccc(C(O)(C(=O)OC)C(F)(F)F)cc1` (stereo not drawn), the inhibition entry is “inactive”.
As for `CCC(C)(C)C1CCc2c(sc(NC(=O)C3CCCCC3C(=O)O)c2C(=O)OC)C1` (stereo not drawn), the figure is 80.5% (active); as for `CCOC(=O)c1c(NC(=O)C2CCCCC2C(=O)O)sc(C)c1-c1ccc(Cl)cc1` (stereo not drawn), 77.1% (active); as for `COc1cc(C2C(C(=O)OC3CCCCC3)=C(C)NC3=C2C(=O)CC(c2ccc(Cl)cc2)C3)ccc1OC(C)=O` (stereo not drawn), 7% (inactive).
`CCCc1cc2c(=O)c(-c3nc(C)cs3)coc2cc1OC(C)=O`: the inhibition entry was “inactive”.
For the molecule `O=C(O)C12CC3CC(C1)CC(n1cnc([N+](=O)[O-])n1)(C3)C2`, the inhibition result is “inactive”.
Take `CCc1cc2c(=O)c(Oc3ccccc3)c(C(F)(F)F)oc2cc1OC`: the inhibition entry was “inactive”.
For `O=C(CSc1c2c(nc3ccccc13)CCCC2)Nc1ccc2c(c1)OCCO2`, the inhibition result was “inactive”.
As for `CCOC(=O)c1cccc(N2C(=O)C3C(C2=O)C2C=CC3C23CC3)c1` (stereo not drawn), the figure is 5.1% (inactive); as for `CC(C)(C)c1cc(Nc2ccccc2[N+](=O)[O-])cc(C(C)(C)C)c1O`, 20.9% (inactive).
Take `CCSCCOC(=O)C1=C(C)NC2=C(C(=O)C(C(=O)OC)C(C)C2)C1c1cccc(F)c1` (stereo not drawn): the inhibition was 5.8% (inactive).
As for `O=C(O)C1CCCCC1C(=O)N1CCN(C/C=C/c2ccccc2)CC1` (stereo not drawn), the entry is “inactive”; as for `O=C(NCCCN1CCC(Cc2ccccc2)CC1)C1CCC(CNS(=O)(=O)c2ccccc2)CC1` (stereo not drawn), “inactive”; as for `CC1(C)CC(=O)C2=C(C1)OC(N)=C(C#N)C2(C)C`, “inactive”.
As for `COc1cc(C2NC(=O)NC(C)=C2C(=O)OC2CCCCCC2)ccc1O` (stereo not drawn), the entry is “inactive”; as for `CCOc1cc(C2C3=C(CC(C)(C)CC3=O)OC3=C2C(=O)CC(C)(C)C3)ccc1OC(=O)c1cccc(OC)c1`, “inactive”.
For `CC(=O)Oc1ccc2c(=O)c(Oc3ccccc3)c(C(F)(F)F)oc2c1`, the inhibition is 97.6% (active).
Take `CCCOC(=O)c1c(NC(=O)C2CCCCC2C(=O)O)sc2c1CCC2` (stereo not drawn): the inhibition is 47.3% (inactive).
As to `CCOC(=O)c1c(NC(=O)C2CCCCC2C(=O)O)sc2c1CCC(C(C)(C)CC)C2` (stereo not drawn), the inhibition was 21% (inactive).
With `CC(=O)Oc1ccc(C2Nc3c(C(=O)O)ccc([N+](=O)[O-])c3C3C=CCC32)cc1` (stereo not drawn), the inhibition result is “inactive”.
Turning to `CCOC(=O)c1cnc2ccc(OCC)cc2c1N1CCCCCC1`, the inhibition was 25.2% (inactive).
As to `O=c1c(Oc2ccccc2)c(C(F)(F)F)oc2cc(O)ccc12`, the inhibition is 46.2% (inactive).
As to `O=C(O)c1cccc2c1NC(C(=O)O)C1CC=CC21` (stereo not drawn), the inhibition is 4.5% (inactive).
`CCOC(=O)c1c(-c2ccc(F)cc2)csc1NC(=O)C1CCCCC1C(=O)O` (stereo not drawn): the inhibition was 35.1% (inactive).
The value for `CCCOC(=O)c1c(NC(=O)C2CCCCC2C(=O)O)sc2c1CCC(C)C2` (stereo not drawn) was 23.4% (inactive).
As for `CCOc1ccccc1C(=O)NC1(C(F)(F)F)C(=O)Nc2c1c(=O)[nH]c(=O)n2-c1ccc(C)cc1` (stereo not drawn), the figure is 65.3% (active); as for `CN(C)c1ccc(C(c2cc(C(C)(C)C)c(O)c(C(C)(C)C)c2)N2CCOCC2)cc1` (stereo not drawn), 29.2% (inactive); as for `CCCCCCc1cc2c3c(c(=O)oc2cc1OCC(=O)O)CCC3`, 74.7% (active).
The value for `CC1(C)CC(=O)C(C(c2ccco2)C2C(=O)CC(C)(C)CC2=O)C(=O)C1` was 30.9% (inactive).
Take `CCOc1cc(C(C2=C(O)CC(C)(C)CC2=O)C2=C(O)CC(C)(C)CC2=O)ccc1OC(=O)c1cccc(OC)c1`: the inhibition is 80.2% (active).
Turning to `COc1cc2c(C(=O)NCCc3ccc(Cl)cc3)cn(CC(C)C)c(=O)c2cc1OC`, the inhibition entry was “inactive”.
For the molecule `CCOC(=O)C1=C(C)NC2=C(C(=O)C(C(=O)OC)C(C)C2)C1c1ccccc1OC(C)C` (stereo not drawn), the inhibition was 10.1% (inactive).
On to `O=C(CSc1nc(-c2ccccc2)nc2c1CCCC2)N1CCCCC1`, for which the inhibition is 86.8% (active).
As for `O=C(CCCN1C(=O)c2cccc3cccc(c23)C1=O)N1CCC(CN2C(=O)c3cccc4cccc(c34)C2=O)CC1`, the entry is “inactive”.
As for `CC1=C(C)CS(=Nc2ccccc2[N+](=O)[O-])N(S(=O)(=O)c2ccccc2)C1` (stereo not drawn), the inhibition result is “inactive”.
As for `COc1ccc(Oc2c(C(F)(F)F)oc3cc(OC(C)C(=O)OCCC(C)C)ccc3c2=O)cc1` (stereo not drawn), the figure is 8% (inactive); as for `Cc1ccc(-n2c3c(c(=O)[nH]c2=O)C(NC(=O)c2ccccc2C)(C(F)(F)F)C(=O)N3)cc1` (stereo not drawn), 10.6% (inactive).
As for `CCOC(=O)Oc1ccc2c(=O)c(-c3ccccc3OC)c(C(F)(F)F)oc2c1`, the figure is 36.6% (inactive); as for `COc1ccccc1-c1c(C(F)(F)F)oc2cc(OC(=O)C(C)C)ccc2c1=O`, 92% (active).
As for `CCOC(=O)C1CCN(C(=O)c2cn(CC(C)C)c(=O)c3cc(OC)c(OC)cc23)CC1`, the figure is 11.2% (inactive); as for `CCOc1ccccc1C(=O)NC1(C(F)(F)F)C(=O)Nc2c1c(=O)[nH]c(=O)n2-c1ccccc1` (stereo not drawn), 63.1% (inactive); as for `CCCCCC(=O)Oc1cccc(N2C(=O)C3C4CCC(C4)C3C2=O)c1` (stereo not drawn), “inactive”.
For the molecule `COC(=O)C1C(=O)C2=C(CC1C)NC(C)=C(C(=O)OCCOC(C)C)C2c1ccc(N(C)C)cc1` (stereo not drawn), the inhibition is 79.4% (active).
As for `COc1ccc(N2C3=C(C(=O)CC(C)(C)C3)C(c3ccc(F)cc3)C3=C2CC(C)(C)CC3=O)c(OC)c1`, the entry is “inactive”; as for `CCOc1ccc2c(c1)C(C)=CC(C)(C)N2C(=O)C(C)N1C(=O)c2ccccc2C1=O` (stereo not drawn), “inactive”.
Consider `CCOC(=O)c1c(NC(=O)C2C3C=CC(C3)C2C(=O)O)sc2c1CCCCCC2` (stereo not drawn), for which the inhibition was 16.4% (inactive).
The value for `CCOC(=O)c1cnc2cc(Cl)c(OC)cc2c1NCCC1=CCCCC1` was 0.9% (inactive).
The value for `CC(C)CCn1c(CN2CCN(C(c3ccccc3)c3ccccc3)CC2)nc2c1c(=O)n(C)c(=O)n2C` was “inactive”; that for `CC(=O)N1c2ccc(S(=O)(=O)N(CC(C)C)CC(C)C)cc2CC1C` (stereo not drawn) was “inactive”.
As for `O=C(CSc1nc2ccccc2c(=O)n1CC1CCC(C(=O)NCc2ccccc2Cl)CC1)NC1CCCC1` (stereo not drawn), the figure is 4.5% (inactive); as for `CCCN(CCC)Cc1c(O)ccc2c(=O)c(Oc3cc(C)cc(C)c3)c(C(F)(F)F)oc12`, 17.9% (inactive).
For `CC1(C)CC(=O)C2=C(C1)Nc1[nH]n(-c3ccccc3)c(=O)c1C2c1ccc(F)cc1` (stereo not drawn), the inhibition was 47.8% (inactive).
